Measurements reported in PubChem BioAssay (Tox21).
Results filed as inconclusive are left out. The source made the active and inactive calls. Unless noted, the call rests on the fitted dose curve; in most records, active means well fitted curve in the direction sought with a large enough effect in the repeat runs; inconclusive means weak or mixed curves; inactive means no such curve, though single readings can be large; an effect the other way counts as inactive or inconclusive.

Columns and labels:
[1] = biological target: Estrogen receptor beta (Homo sapiens) (UniProt Q92731); assay: qHTS assay to identify small molecule agonists of the estrogen receptor beta (ER-beta) signaling pathway (AID 1259377; active means well fitted activation curve with a large enough effect in the signal ratio in the repeat runs, not every such curve was filed as active; the % refers to the signal ratio)
Summary of the method: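 ER-beta-UAS-bla HEK293T cells in medium with 2% charcoal-stripped FBS were exposed to compounds for 16 h at 37C. Beta-lactamase reporter activity was read as fluorescence after 2 h with LiveBLAzer B/G FRET substrate at room temperature.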

[2] = biological target: Estrogen receptor beta (Homo sapiens) (UniProt Q92731); assay: qHTS assay to identify small molecule antagonists of the estrogen receptor beta (ER-beta) signaling pathway (AID 1259378; active means well fitted inhibition curve with a large enough effect in the signal ratio in the repeat runs, not every such curve was filed as active; the % refers to the signal ratio)
Summary of the method: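 ER-beta-UAS-bla HEK293T cells in 2% charcoal-stripped FBS medium treated with compound plus 1nM final 17-beta-estradiol for 16 hr at 37C. Beta-lactamase reporter read by FRET substrate fluorescence after 2 hours at room temperature.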

[3] = qHTS assay to identify small molecule agonists of the androgen receptor (AR) signaling pathway in the presence of an antagonist - cell viability counter screen (AID 1259379); further: series mostly up to about 92 µM; nearly all actives have a fitted effect of over 25% in size
Summary of the method: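 MDA-kb2 human breast carcinoma cells (stable MMTV-luciferase, AR/GR responsive) were seeded 3,000 cells/well, pre-incubated 5 hr at 37C without CO2, then given 3.0uM nilutamide and compounds at 15 concentrations for 16 hr. Viability was read by CellTiter-Fluor fluorescence.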

[4] = qHTS assay to identify small molecule agonists of the estrogen receptor beta (ER-beta) signaling pathway - cell viability counter screen (AID 1259380); further: nearly all actives have a fitted effect of over 30% in size
Summary of the method: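 ER-beta-UAS-bla HEK293T cells in medium with 2% charcoal-stripped FBS were preincubated 6 hr at 37C, dosed with compound in DMSO for 16 hr, then after the bla read, CellTiter-Glo was added for 30 min at room temperature; luminescence recorded.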

[5] = qHTS assay to identify small molecule antagonists of the estrogen receptor beta (ER-beta) signaling pathway - cell viability counter screen (AID 1259382); further: series mostly up to about 92 µM; nearly all actives have a fitted effect of over 55% in size
Summary of the method: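 ER-beta-UAS-bla HEK293T cells (2,000/well, 2% charcoal-stripped FBS) were pre-incubated 6 hr at 37C, then given compound plus 1nM final 17-beta-estradiol for 16 hr. Viability was read in the same wells by CellTiter-Glo luminescence after 30 min at room temperature.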

[6] = biological target: Estrogen receptor (Homo sapiens) (UniProt P03372); assay: qHTS assay to identify small molecule agonists of the estrogen receptor alpha (ER-alpha) signaling pathway in the presence of an antagonist (AID 1259383; calls by dose curve; further: top concentration of the series differs between compounds; nearly all actives have a fitted effect of over 15% in size)
Summary of the method: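 VM7Luc4E2 cells (endogenous full-length ER-alpha, 4×ERE-luciferase) were precultured 5 days in phenol red-free medium with 10% charcoal-stripped FBS, given 10.0nM ICI-182,780 (final), then treated with compounds at 15 concentrations for 22hr at 37C; luminescence read with ONE-Glo.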

[7] = qHTS assay to identify small molecule agonists or antagonists of the thyroid stimulating hormone receptor (TSHR) signaling pathway - wild type cell line counter screen (AID 1259384; calls by dose curve)
Summary of the method: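 Wild-type Hek293 cells, 800/well, 18 h at 37C, then compound with Ro20-1724 for 30 min RT. cAMP by HTRF (cAMP-d2/anti-cAMP cryptate), 1 h RT, fluorescence read. 15 concentrations, triplicates.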

[8] = biological target: Thyrotropin receptor (Homo sapiens) (UniProt P16473); assay: qHTS assay to identify small molecule antagonists of the thyroid stimulating hormone receptor (TSHR) signaling pathway (AID 1259385; calls by dose curve; further: nearly all actives have a fitted effect of over 20% in size)
Summary of the method: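 TSHR-HEK293 cells (800/well) plated 18 h, then compounds with Ro20-1724 and TSH at 1.5 ng/mL final, 30 min at room temperature. cAMP quantified by HTRF (cAMP-d2/anti-cAMP-cryptate, 1 h); 15 concentrations in triplicate.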

[9] = qHTS assay to identify small molecule agonists of the estrogen receptor alpha (ER-alpha) signaling pathway in the presence of an antagonist - cell viability counter screen (AID 1259386);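 further: series mostly up to about 92 µM; cells exposed to compounds for 22 h at 37 °C before the viability read; nearly all actives have a fitted effect of over 30% in size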
Summary of the method: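 VM7Luc4E2 cells (endogenous full-length ER-alpha, 4×ERE-luciferase) were held 5 days in phenol red-free medium with 10% charcoal-stripped FBS, plated, then given 10.0nM ICI-182,780 and compounds at 15 concentrations for 22hr at 37C; viability read by CellTiter-Fluor fluorescence.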

[10] = biological target: Progesterone receptor (Homo sapiens) (UniProt P06401); assay: qHTS assay to identify small molecule agonists of the progesterone receptor (PR) signaling pathway (AID 1346784; calls by dose curve; further: nearly all actives have a fitted effect of over 30% in size)
Summary of the method: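 PR-UAS-bla HEK 293T cells (beta-lactamase reporter under UAS) in 2% charcoal-stripped FBS, dosed with 23 nL compound after 6 hr, incubated 16hr at 37C. LiveBLAzer B/G FRET substrate added, fluorescence read after 2 hours.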

[11] = biological target: Progesterone receptor (Homo sapiens) (UniProt P06401); assay: qHTS assay to identify small molecule antagonists of the progesterone receptor (PR) signaling pathway (AID 1346795; active means well fitted inhibition curve with a large enough effect in the signal ratio in the repeat runs, not every such curve was filed as active; the % refers to the signal ratio)
Summary of the method: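 PR-UAS-bla HEK293T cells with beta-lactamase reporter under UAS control, in 2% charcoal-stripped FBS, treated with compounds plus 1 nM promegestone (R5020, final) for 16 hr at 37C. Read-out: FRET beta-lactamase substrate fluorescence after 2 hr at room temperature.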

[12] = qHTS assay to identify small molecule antagonists of the progesterone receptor (PR) signaling pathway - cell viability counter screen (AID 1346798); further: series mostly up to about 92 µM; nearly all actives have a fitted effect of over 50% in size
Summary of the method: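 PR-UAS-bla HEK293T cells, 3,000/well in 2% charcoal-stripped FBS medium, dosed with compounds plus R5020 agonist and incubated 16 h at 37C. Viability then measured in the same wells by CellTiter-Glo luminescence after 30 min at RT.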

[13] = qHTS assay to identify small molecule agonists of the progesterone receptor (PR) signaling pathway - cell viability counter screen (AID 1346799; calls by dose curve; further: nearly all actives have a fitted effect of over 45% in size)
Summary of the method: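 Counter screen in the PR-UAS-bla HEK293T wells (2% charcoal-stripped FBS, 16 h compound exposure at 37 C) after the bla read. CellTiter-Glo added, 30 min at room temperature, luminescence read as cell viability.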

[14] = qHTS assay to identify small molecule antagonists of the TGF-beta/Smad signaling pathway - cell viability counter screen (AID 1346824); further: nearly all actives have a fitted effect of over 50% in size
Summary of the method: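 SBE-bla HEK 293T cells, incubated overnight, then compound plus 0.25 ng/mL TGF-beta1 (stock added) for 5 hr at 37 C. Viability was read in the same wells by CellTiter-Glo luminescence after 30 min at room temperature.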

[15] = qHTS assay to identify small molecule agonists of the TGF-beta/Smad signaling pathway (AID 1346859; active means well fitted activation curve with a large enough effect in the signal ratio in the repeat runs, not every such curve was filed as active; the % refers to the signal ratio; further: series mostly up to about 77 µM)
Summary of the method: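 SBE-bla HEK293T cells plated overnight, then compound exposure for 5 h at 37 C. Beta-lactamase reporter read with LiveBLAzer B/G FRET substrate after 2 h at room temperature, fluorescence at 405 nm excitation, 460/530 nm emission.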

[16] = biological target: Thyrotropin-releasing hormone receptor (Homo sapiens) (UniProt P34981); assay: qHTS assay to identify small molecule antagonists of the thyrotropin-releasing hormone receptor (TRHR) signaling pathway (AID 1346877; active means well fitted inhibition curve with a large enough effect in the repeat runs, not every such curve was filed as active; further: series mostly up to about 51 µM)
Summary of the method: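 TRHR-expressing HEK293 cells were seeded, cultured 18 h at 37 °C, then loaded with calcium dye for 2 h. Compounds were pre-incubated 5 min at room temperature before 1 nM TRH (final) was added, and kinetic fluorescence was recorded for 3 min.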

[17] = biological target: Thyrotropin-releasing hormone receptor (Homo sapiens) (UniProt P34981); assay: qHTS assay to identify small molecule agonists of the thyrotropin-releasing hormone receptor (TRHR) signaling pathway (AID 1346891; calls by dose curve; further: series mostly up to about 58 µM)
Summary of the method: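 HEK293 cells expressing TRHR plated 18 h at 37 C/5% CO2, calcium dye-loaded 2 h at 37 C, then compound added (agonist mode); kinetic calcium fluorescence read 3 min at 1 s intervals; 15 concentrations in triplicate.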

[18] = Human pregnane X receptor (PXR) small molecule agonists, qHTS cell viability counter screen (AID 1346977); further: nearly all actives have a fitted effect of over 50% in size
Summary of the method: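 PXR-Luc HepG2 cells (2,000/well, 5% charcoal-stripped FBS) preincubated 5 hr, then exposed to compounds 24 hr at 37 C. Viability read in the same wells by CellTiter-Fluor fluorescence, reagent added at 23 hr, 1 hr incubation.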

[19] = qHTS assay to identify small molecule agonists of the TGF-beta/Smad signaling pathway - cell viability counter screen (AID 1346829); further: top concentration of the series differs between compounds; nearly all actives have a fitted effect of over 45% in size
Summary of the method: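 Luminescence from CellTiter-Glo, read after a 30 min room-temperature incubation, gives cell viability of SBE-bla HEK 293T cells treated 5 hr with compounds at 37 C.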

[20] = biological target: Androgen receptor (Homo sapiens) (UniProt P10275); assay: qHTS assay to identify small molecule agonists of the androgen receptor (AR) signaling pathway in the presence of an antagonist (AID 1259381; calls by dose curve; further: nearly all actives have a fitted effect of over 15% in size)
Summary of the method: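 MDA-kb2 human breast carcinoma cells carrying an MMTV-luciferase reporter (AR- and GR-responsive) were treated with compounds at 15 concentrations plus 3.0uM final nilutamide for 16hr at 37C without CO2; luminescence was read after ONE-Glo addition.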

Measured: Potency

Androgen receptor (Homo sapiens), sequence (P10275 whole entry, looked up): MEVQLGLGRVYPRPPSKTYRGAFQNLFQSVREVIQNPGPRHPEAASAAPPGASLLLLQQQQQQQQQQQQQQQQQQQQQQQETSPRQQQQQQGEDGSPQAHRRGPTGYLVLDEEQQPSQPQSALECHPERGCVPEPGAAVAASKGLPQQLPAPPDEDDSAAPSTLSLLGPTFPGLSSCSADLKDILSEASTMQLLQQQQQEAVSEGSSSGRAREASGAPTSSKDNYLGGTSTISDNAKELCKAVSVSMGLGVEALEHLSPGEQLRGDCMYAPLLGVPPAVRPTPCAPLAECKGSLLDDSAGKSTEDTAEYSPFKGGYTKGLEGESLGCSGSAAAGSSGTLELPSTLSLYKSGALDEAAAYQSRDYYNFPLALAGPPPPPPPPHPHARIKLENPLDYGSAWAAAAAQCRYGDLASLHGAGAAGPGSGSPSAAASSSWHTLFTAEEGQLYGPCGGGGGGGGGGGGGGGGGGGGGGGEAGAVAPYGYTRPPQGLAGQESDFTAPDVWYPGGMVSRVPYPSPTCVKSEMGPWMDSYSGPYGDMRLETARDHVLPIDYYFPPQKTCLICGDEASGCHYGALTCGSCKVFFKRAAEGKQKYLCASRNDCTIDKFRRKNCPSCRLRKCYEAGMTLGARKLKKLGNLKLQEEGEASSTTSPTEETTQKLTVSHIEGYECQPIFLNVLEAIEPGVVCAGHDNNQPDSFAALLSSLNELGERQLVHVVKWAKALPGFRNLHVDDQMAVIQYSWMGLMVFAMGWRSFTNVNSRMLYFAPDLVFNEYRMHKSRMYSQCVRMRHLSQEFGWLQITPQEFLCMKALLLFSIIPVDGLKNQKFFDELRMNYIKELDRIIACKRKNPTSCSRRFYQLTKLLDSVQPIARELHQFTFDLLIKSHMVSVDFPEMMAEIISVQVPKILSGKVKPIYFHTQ
Estrogen receptor beta (Homo sapiens), sequence (Q92731 whole entry, looked up): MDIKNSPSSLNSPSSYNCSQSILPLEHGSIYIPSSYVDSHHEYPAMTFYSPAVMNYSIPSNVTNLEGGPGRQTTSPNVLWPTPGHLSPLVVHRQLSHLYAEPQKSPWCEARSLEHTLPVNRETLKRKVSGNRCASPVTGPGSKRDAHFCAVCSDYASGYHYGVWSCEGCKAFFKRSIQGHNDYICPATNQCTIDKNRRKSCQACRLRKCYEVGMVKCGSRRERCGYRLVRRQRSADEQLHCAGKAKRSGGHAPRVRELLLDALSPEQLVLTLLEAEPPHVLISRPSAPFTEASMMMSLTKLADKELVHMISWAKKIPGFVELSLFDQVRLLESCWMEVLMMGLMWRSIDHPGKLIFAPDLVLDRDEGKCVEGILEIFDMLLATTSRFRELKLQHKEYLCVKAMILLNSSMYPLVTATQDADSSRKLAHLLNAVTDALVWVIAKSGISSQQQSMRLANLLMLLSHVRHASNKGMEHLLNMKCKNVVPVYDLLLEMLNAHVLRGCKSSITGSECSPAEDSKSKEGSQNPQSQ
Thyrotropin receptor (Homo sapiens), sequence (P16473 whole entry, looked up): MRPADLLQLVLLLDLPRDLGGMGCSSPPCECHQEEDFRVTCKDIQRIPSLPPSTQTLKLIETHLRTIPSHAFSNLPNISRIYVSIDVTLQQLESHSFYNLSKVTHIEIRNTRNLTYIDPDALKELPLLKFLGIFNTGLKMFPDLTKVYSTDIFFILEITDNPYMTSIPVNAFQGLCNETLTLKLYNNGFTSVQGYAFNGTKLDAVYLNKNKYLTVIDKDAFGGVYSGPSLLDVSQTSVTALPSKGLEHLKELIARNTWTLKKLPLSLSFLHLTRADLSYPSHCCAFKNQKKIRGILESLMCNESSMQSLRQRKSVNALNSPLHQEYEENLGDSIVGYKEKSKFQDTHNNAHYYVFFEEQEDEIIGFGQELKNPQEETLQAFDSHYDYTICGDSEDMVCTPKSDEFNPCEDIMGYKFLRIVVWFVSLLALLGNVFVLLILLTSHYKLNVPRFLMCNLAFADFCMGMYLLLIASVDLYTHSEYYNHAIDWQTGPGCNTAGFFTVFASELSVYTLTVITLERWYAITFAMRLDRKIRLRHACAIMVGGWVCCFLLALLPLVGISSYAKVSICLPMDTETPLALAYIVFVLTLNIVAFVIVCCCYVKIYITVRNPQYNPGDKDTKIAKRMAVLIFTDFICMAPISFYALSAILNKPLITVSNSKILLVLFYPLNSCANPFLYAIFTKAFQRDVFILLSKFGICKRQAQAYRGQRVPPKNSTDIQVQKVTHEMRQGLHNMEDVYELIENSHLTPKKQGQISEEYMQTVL
Progesterone receptor (Homo sapiens), sequence (P06401 whole entry, looked up): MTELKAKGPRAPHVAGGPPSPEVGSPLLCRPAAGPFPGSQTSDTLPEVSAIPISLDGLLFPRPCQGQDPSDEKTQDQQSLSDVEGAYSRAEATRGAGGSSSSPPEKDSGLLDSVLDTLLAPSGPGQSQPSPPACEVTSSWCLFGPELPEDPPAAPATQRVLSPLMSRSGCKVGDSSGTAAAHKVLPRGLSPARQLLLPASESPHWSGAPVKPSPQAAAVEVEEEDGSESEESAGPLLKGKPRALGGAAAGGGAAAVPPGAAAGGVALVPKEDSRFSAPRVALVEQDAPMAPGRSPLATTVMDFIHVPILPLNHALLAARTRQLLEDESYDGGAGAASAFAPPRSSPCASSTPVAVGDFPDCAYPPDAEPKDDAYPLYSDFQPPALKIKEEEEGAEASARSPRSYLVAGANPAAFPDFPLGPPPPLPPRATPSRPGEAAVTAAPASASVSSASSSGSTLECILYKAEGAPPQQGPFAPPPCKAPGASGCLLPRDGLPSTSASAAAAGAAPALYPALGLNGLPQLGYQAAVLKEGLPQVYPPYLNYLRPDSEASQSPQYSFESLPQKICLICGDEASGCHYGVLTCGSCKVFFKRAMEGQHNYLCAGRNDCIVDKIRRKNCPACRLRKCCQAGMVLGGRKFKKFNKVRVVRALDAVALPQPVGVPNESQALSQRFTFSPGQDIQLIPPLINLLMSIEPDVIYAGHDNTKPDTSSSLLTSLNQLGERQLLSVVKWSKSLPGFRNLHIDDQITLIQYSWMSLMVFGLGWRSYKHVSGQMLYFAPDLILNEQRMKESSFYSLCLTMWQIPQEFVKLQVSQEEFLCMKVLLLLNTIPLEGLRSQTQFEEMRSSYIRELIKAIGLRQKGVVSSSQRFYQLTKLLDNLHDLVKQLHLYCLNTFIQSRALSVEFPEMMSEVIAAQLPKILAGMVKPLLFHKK
Thyrotropin-releasing hormone receptor (Homo sapiens), sequence (P34981 whole entry, looked up): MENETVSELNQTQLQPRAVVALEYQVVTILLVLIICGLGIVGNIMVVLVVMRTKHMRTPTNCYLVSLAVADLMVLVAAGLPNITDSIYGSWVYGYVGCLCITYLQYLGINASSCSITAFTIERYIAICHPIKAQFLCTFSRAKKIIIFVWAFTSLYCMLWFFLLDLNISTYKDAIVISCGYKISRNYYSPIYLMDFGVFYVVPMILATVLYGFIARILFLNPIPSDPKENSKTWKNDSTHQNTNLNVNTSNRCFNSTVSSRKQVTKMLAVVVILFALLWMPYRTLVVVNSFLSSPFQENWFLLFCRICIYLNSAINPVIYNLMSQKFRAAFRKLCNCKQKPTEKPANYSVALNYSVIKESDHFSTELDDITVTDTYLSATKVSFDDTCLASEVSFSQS
Estrogen receptor (Homo sapiens), sequence (P03372 whole entry, looked up): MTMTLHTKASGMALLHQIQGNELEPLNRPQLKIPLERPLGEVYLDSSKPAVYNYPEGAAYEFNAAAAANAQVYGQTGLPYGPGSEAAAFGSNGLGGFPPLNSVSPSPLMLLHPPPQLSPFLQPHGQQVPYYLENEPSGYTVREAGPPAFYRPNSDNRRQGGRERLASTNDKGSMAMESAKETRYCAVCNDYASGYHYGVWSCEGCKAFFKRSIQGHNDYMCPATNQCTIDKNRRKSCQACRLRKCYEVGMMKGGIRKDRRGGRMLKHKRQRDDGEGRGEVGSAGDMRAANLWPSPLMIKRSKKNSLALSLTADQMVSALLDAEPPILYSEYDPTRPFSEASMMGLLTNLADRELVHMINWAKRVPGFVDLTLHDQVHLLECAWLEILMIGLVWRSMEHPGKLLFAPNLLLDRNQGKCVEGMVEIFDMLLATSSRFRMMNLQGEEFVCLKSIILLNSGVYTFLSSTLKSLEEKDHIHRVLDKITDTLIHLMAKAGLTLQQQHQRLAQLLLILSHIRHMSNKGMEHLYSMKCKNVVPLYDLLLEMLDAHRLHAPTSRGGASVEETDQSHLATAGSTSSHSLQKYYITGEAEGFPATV

Cc1cc(O)ccc1Cl
not listed: [19] | [20]
inactive: all other assays above

CNc1cnn(-c2cccc(C(F)(F)F)c2)c(=O)c1Cl
not listed: [6] | [7] | [8] | [19] | [20]
inactive: all other assays above

CCNc1nc(Cl)nc(NC(C)C)n1
not listed: [19] | [20]
inactive: all other assays above

CNCC(O)c1ccc(O)cc1 (configuration not stated)
not listed: [20]
inactive: all other assays above

Cc1cc(Cl)ccc1OC(C)C(=O)O (configuration not stated)
not listed: [7] | [8] | [15] | [16] | [17] | [18] | [20]
inactive: all other assays above

COc1nc(NC(C)C)nc(NC(C)C)n1
not listed: [2] | [20]
inactive: all other assays above

C=CC(=O)OCCCCCC(C)C
inactive: all assays above

CCCCC(CC)C(=O)Cl (configuration not stated)
not listed: [2] | [15] | [18] | [20]
inactive: all other assays above

Cc1cccc(C)c1NC(=O)CN1CCCC1=O
not listed: [7] | [8] | [15] | [20]
inactive: all other assays above

Nc1ccc([As](=O)(O)O)cc1
not listed: [2] | [15] | [20]
inactive: all other assays above

C=CC#N
not listed: [18] | [20]
inactive: all other assays above

Cc1ccc(O)c(C)c1
not listed: [20]
inactive: all other assays above

COP(=S)(OC)SCN1C(=O)c2ccccc2C1=O
not listed: [6] | [20]
inactive: all other assays above

O=C(O)C1C(C(=O)O)C2(Cl)C(Cl)=C(Cl)C1(Cl)C2(Cl)Cl (configuration not stated)
not listed: [16] | [17] | [18] | [20]
inactive: all other assays above

CC(C)c1cccc(C(C)C)c1O
inactive: all assays above

OCc1ccco1
not listed: [2] | [18] | [19] | [20]
inactive: all other assays above
